Laboratory results as given in the OligoGym collection.

Each sequence was assayed against APOBEC3A (assay: pooled miR-30 sensor sort-seq; sequence = guide strand). Conditions: shRNA.
Further: reference of the scale not given here.

Row | Sequence | sensor-assay potency score (higher = more potent)
1 | TACATTGAAAATTATTCTGAGA | -1.07
2 | AATCTTACTATTGTGTACTTGG | 0.0307
3 | TGTGGATCCATCAAGTGTCTGG | -0.129
4 | TTAGTCTAGATATGAAGCCAAA | -1.73
5 | TAAAAATCTACTTGATCGGGAG | 0.575
6 | TATTCTGAGAATATTGAGCATA | -1.17
7 | TGCTGGTCCATCTTGACCGAGG | -1.28
8 | TTAAAAATCTACTTGATCGGGA | 0.68
9 | TTCGTAGCACAGGTAGGTCTTA | -0.473
10 | TTAAATTCATCGTAGGTCATGA | 0.00462
